VDR inhibitor – inhibitors of human vitamin D receptor. VDR-SRC2-3 peptide fluorescence polarization, 2 h. P11473. Potency, µM, for the others: max response, negative = inhibition, most hits filed as inhibitors. hit rate 0.93% among 400,000; also: % is scaled to controls: 0 for no effect and ±100 for the full control effect
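FP read-out; VDR + SRC2-3 coactivator peptide; 23 nl compound by pintool; 2 h RT incubation; reagents held at 4 deg C, protected from light.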
EPAC1 ag – agonists of human EPAC1 | EPAC1 agonist qHTS, biochemical assay; response scale: 100% = response to 6.5 mM cAMP | Potency, µM (top dose mostly 154 µM), without a hit: at the top dose activation, usual class: activators | hit rate 0.073% among 360,000 | AID 720707; also: nearly all actives have a fitted effect of over 60% in size
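Nucleotide exchange assay: 100 nM EPAC1 with 250 nM Rap1B loaded with BODIPY-GDP and 50 uM GDP, room temperature. Fluorescence (480/540 nm) read every 5 min for 30 min; signal change normalized to 6.5 mM cAMP as full agonist.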
EPAC2 agonist – EPAC2 (human) agonism | EPAC2 activation, biochemical qHTS; response scale: 100% = 6.5 mM cAMP response | AID 720711 | hit rate 0.079% among 360,000 | Q8WZA2 | Potency, µM (highest dose often 154 µM), for the others: at the highest dose activation, usual class: activators; also: nearly all actives have a fitted effect of over 50% in size
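EPAC2 (100 nM) mixed with Rap1B loaded with BODIPY-GDP (250 nM) plus 50 uM unlabeled GDP; compounds pinned in, 5 min RT, then read every 5 min for 30 min (ex 480, em 540 nm). Normalized to cAMP control.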
EPAC2 antag – blocks human EPAC2 exchange factor; AID 720708; hit rate 0.18% among 360,000; Potency, µM (top dose mostly 114 µM), for inactives: at the highest dose activity, negative = inhibition, actives largely listed as inhibitors; EPAC2 GEF exchange of Rap1B-BODIPY-GDP, fluorescence; Q8WZA2; also: % is scaled to controls: 0 for no effect and ±100 for the full control effect; nearly all actives have a fitted effect of over 45% in size
USP1 inh – USP1/UAF1 (human) deubiquitinase inhibition; recombinant USP1/UAF1, Ub-Rhodamine cleavage fluorescence; Potency, µM (titrated, usually from 57.1 µM), for the others: at the top dose activity change, negative = inhibition, hits mostly inhibitors; O94782; hit rate 0.23% among 390,000; also: % is scaled to controls: 0 for no effect and ±100 for the full control effect; nearly all actives have a fitted effect of over 60% in size
Target sequence (O94782 whole entry, looked up): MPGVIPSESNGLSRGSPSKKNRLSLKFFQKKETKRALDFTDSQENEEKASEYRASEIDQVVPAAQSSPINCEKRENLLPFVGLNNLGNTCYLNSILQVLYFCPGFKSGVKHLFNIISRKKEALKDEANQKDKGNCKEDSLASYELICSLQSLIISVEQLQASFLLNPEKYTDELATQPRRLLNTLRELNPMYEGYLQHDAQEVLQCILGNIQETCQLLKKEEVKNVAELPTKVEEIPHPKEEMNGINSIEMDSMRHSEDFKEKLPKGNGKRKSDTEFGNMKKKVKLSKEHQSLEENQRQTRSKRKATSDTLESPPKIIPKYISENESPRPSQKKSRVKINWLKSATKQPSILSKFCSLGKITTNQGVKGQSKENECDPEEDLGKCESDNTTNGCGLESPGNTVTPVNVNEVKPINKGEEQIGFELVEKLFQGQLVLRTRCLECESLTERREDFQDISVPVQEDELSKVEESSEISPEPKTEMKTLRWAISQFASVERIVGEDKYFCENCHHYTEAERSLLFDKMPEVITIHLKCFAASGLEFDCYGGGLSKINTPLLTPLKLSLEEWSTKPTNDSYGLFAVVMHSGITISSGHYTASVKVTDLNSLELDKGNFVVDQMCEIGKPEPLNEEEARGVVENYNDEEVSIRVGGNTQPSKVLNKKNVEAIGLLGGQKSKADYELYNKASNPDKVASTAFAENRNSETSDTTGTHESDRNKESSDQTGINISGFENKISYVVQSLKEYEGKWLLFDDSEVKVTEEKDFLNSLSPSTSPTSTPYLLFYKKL
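Step one: compound is pinned into 1nM USP1/UAF1 in HEPES pH 7.8 buffer with TCEP. Step two: 15 min room-temperature incubation. Step three: Ub-Rho (150nM final) starts cleavage, tracked by fluorescence over six one-minute reads.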
EPAC1 antagonist – EPAC1 (human) antagonism. O95398. EPAC1 GEF assay, Rap1b-BODIPY-GDP exchange fluorescence. Potency, µM (titrated, usually from 115 µM), without a hit: at the top dose activity change, negative = inhibition, most hits filed as inhibitors. hit rate 0.14% among 360,000. AID 720709;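 also: plate controls were vehicle for no effect and positive control for full effect; nearly all actives have a fitted effect of over 50% in size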
The depositor's hits bear a star; ? = inconclusive; · = no result shown. Most compounds without a hit are left out; they make up all but 1.2% or so of the library. Calls follow the shape of the dose curve; as a rule, active = well fitted curve in the direction sought with a large enough effect; inconclusive = small, poorly fitted or top-dose-only effect, or another doubt; inactive = no such curve, though single readings can be large; an effect the other way counts as inactive or inconclusive. Potency is read from the fitted curve at half-maximal effect.

SMILES	VDR inhibitor	EPAC1 ag	EPAC2 agonist	EPAC2 antag	USP1 inh	EPAC1 antagonist
C/C(=C\C[Si](C)(C)C)CC[C@H](O)C1=CCCCC1=O	-10.9%	·	·	·	·	·
COc1cccc(-c2nc(SCC(=O)Nc3nc(-c4ccccc4)c(C)s3)[nH]c(=O)c2C#N)c1	-13.2%	2.1%	-2.5%	25.1µM*	-16.9%	?
NCC(=O)N[C@@H](CCCN=C(N)N)C(=O)NCC(=O)N[C@@H](CC(=O)O)C(=O)N[C@@H](CO)C(=O)N1CCC[C@H]1C(=O)O	6.8%	·	·	·	·	·
C=C(CN(C)C)C(=O)c1ccc(C)cc1C	17.8µM*	13.2%	0.2%	-5.3%	-23.6%	5.1%
COc1ccc(C2CC2/C(=N/O)c2ccccc2)cc1 (stereo unspecified)	20µM*	7.1%	18.1%	?	-10.2%	-0.8%
Cc1cccc(NC(=O)Cn2c(O)c(N=NC(=O)c3ccccc3O)c3ccccc32)c1	-21.3%	-28.1%	-2.7%	2.5%	-15.1%	56.2µM*
Cc1cc(SCC(=O)c2ccc(O)c(O)c2)nc2ccccc12	-26.1%	12.5%	19.2%	-29.6%	-10.2%	28.2µM*
O=C(O)c1ccccc1/C=N/Nc1ccc(S(=O)(=O)N2CCOCC2)cc1[N+](=O)[O-]	8.2%	8.6%	-3.7%	-18.8%	?	-0.6%
CCC1CC=CC2C1C(=O)N(Cc1ccccc1)C2c1ccc2ccccc2c1 (stereo unspecified)	-15.6%	·	·	·	·	·
Cc1ccc(CNC(=O)c2cc3c(=O)n(Cc4ccco4)ccc3nc2C)cc1	2.3%	·	·	·	-4.4%	·
CC(C)(C)OC(=O)NC(Cc1ccccc1)C(O)c1ccco1 (stereo unspecified)	-15.4%	·	·	·	·	·
Cc1ccc[n+](-c2nc([O-])sc2C=O)c1	6.5%	?	?	45.0%	28.2µM*	35.9%
COc1ccc(CNCCc2ccc([N+](=O)[O-])cc2)c(OC)c1OC	11.0%	-0.3%	6.0%	-3.5%	5.2%	-24.9%
CC1=C(C(=O)Nc2cc(C)cc(C)c2)C2(CCCCC2)OC1=O	-25.8%	·	·	·	-14.6%	·
Cc1noc(C)c1-c1nccc(N2CCN(C)CC2)n1	-13.0%	·	·	·	·	·
Cc1ccc(S(=O)(=O)/N=C2\C=C(Nc3ccc(O)cc3)C(=O)c3ccccc32)cc1	13.5%	26.8%	18.8%	-16.7%	11.2µM*	?
CCCCOc1ccc(Cc2n[nH]c(=S)n2N)cc1	50.1µM*	-8.2%	9.6%	3.0%	-17.0%	-13.5%
NC(C(=O)O)c1nn[nH]n1 (stereo unspecified)	7.0%	·	·	·	·	·
CCCCN(C)c1nc(-c2ccco2)c2c(c1C#N)CC(C)(C)OC2	20µM*	-19.6%	3.5%	?	-14.8%	-29.7%
FC(F)(F)c1ccccc1Cc1c(-c2ccc(Cl)cc2)nc2ccc(Cl)cn12	·	8.1%	-0.3%	56.2µM*	·	-19.7%
COc1ccc(C(=O)NC(Cc2c[nH]c3ccccc23)C(=O)O)cc1 (stereo unspecified)	13.0%	10.7%	4.2%	-3.9%	-6.2%	7.7%
COc1ccc(C(=O)N2CCC[C@@]3(CCN(c4ccccc4)C3)C2)cc1	56.2µM*	·	·	·	·	·
Cc1ccc(C(=O)CC(=O)c2ccccc2C)c(O)c1	-5.1%	-0.6%	10.8%	-6.9%	-20.4%	-7.6%
CC1(C)OC(=O)C(=Cc2ccc(-c3ccc(S(N)(=O)=O)cc3)o2)C(=O)O1	79.4µM*	7.0%	12.4%	12.5%	-24.5%	-8.1%
COc1ccc2oc(=O)cc(CN3CCN(C(=O)c4ccccc4Br)CC3)c2c1	14.6%	·	·	·	-9.0%	·
SMILES	VDR inhibitor	EPAC1 ag	EPAC2 agonist	EPAC2 antag	USP1 inh	EPAC1 antagonist
CO/N=C(\C(=O)N[C@@H]1C(=O)N2C(C(=O)O)=C(COC(N)=O)CS[C@@H]12)c1ccco1	5.5%	·	·	·	·	·
O=C(Nc1ccc2c(c1)OCO2)c1cc(-c2cccnc2)nc2ccccc12	0.0%	2.1%	2.3%	3.5%	-25.5%	8.0%
O=C1CC(c2nnc(Cc3ccc(F)cc3Cl)o2)CN1c1ccccc1 (stereo unspecified)	3.9%	·	·	·	-13.7%	·
CCc1cccc(NC(=O)CSC2=NS(=O)(=O)c3ccccc32)c1	12.6µM*	-10.9%	3.3%	-16.4%	-6.0%	?
CCOC(=O)N1CC=C2C(C#N)=C(N)C(C#N)(C#N)[C@H](c3cccs3)C2C1 (stereo partly specified)	-8.5%	11.9%	-3.4%	9.8%	-25.2%	-18.6%
CC[C@H](C)[C@H](NC(=O)[C@@H]1CCCN1C(=O)[C@H](Cc1cnc[nH]1)NC(=O)[C@@H](NC(=O)[C@H](Cc1ccc(O)cc1)NC(=O)[C@@H](NC(=O)[C@H](CCCN=C(N)N)NC(=O)CNC)C(C)C)[C@@H](C)CC)C(=O)O	-2.1%	·	·	·	·	·
